Bioassay records (PubChem)
GLP1R ag = agonists of human GLP-1 receptor. P43220. HEK293 GLP-1R CRE-luciferase, luminescence, 4-6 h; cells express a hypersensitive GLP-1R form. Potency, µM (titrated, usually from 45.6 µM), inactives show top-dose activation, actives largely listed as activators. 380,000 compounds, 0.007% hits. AID 624172; further: % of control where 0% means no effect
Target sequence (P43220 whole entry, looked up): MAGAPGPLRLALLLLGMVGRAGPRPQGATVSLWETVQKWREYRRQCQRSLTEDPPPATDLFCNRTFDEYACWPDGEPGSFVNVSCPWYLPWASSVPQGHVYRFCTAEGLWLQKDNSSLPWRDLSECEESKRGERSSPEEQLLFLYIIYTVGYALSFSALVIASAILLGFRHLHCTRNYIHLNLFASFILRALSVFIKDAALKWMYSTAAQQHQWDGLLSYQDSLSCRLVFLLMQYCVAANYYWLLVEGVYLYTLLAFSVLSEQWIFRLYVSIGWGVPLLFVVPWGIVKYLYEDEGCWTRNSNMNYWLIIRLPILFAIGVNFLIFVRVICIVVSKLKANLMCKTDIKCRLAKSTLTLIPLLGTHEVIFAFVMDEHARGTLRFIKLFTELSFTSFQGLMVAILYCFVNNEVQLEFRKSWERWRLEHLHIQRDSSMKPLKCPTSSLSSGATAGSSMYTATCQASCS
PTHR1 ag = PTHR1 (human) receptor agonism. HEK293 GP2 PTHR1 cells, GloSensor cAMP luminescence, 1 h. 410,000 compounds, 0.075% hits. AID 743266. Potency, µM (series often up to 115 µM), for inactives: at the highest dose activation, most hits filed as activators; further: nearly all actives have a fitted effect of over 55% in size
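HEK-293-derived GP2 cells expressing PTHR1 and a GloSensor cAMP reporter, 3,000/well, plated overnight, given luciferin plus IBMX (each 0.5 mM as added) for 1 h at 37 °C, then compound for 1 h at 37 °C. Luminescence was read after 15 min at room temperature.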
HEK293 tox = cytotoxicity in counter-screen for GLP-1R inverse agonists; 410,000 compounds, 0.13% hits; Potency, µM (highest dose often 38.3 µM), inactives show top-dose activity change, negative = inhibition, actives largely listed as inhibitors; HEK293 cAMP-luciferase reporter cells, luminescence, 24 h; AID 624418;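 further: loss of luciferase light is scored as toxicity; on the % scale 0 is the no-effect control and ±100 the full control effect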
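Cells in DMEM/10% Nu serum/1% pen-strep, 1536-well format. Pre-incubated 12 h, dosed with 23 nL compound, incubated a further 24 h. Luciferase detection, 12 min at room temp, luminescence.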
GLP-1R inv ag = acts as inverse agonist at human GLP-1 receptor; AID 624417; 410,000 compounds, 1.6% hits; HEK293 GLP-1R CRE-luciferase, luminescence, 24 h; GLP-1R form is constitutively active; Potency, µM (doses to about 38.3 µM), inactives show at the top dose activity change, negative = inhibition, usual class: inhibitors; P43220; further: on the % scale 0 is the no-effect control and ±100 the full control effect; nearly all actives have a fitted effect of over 55% in size
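Constitutively active GLP-1R drives a cAMP-responsive luciferase in stably transfected HEK293 cells; test compounds are added after overnight (12 h) attachment and left 24 hr, and signal loss in luminescence marks inhibition.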
* marks the source's active call; other numbers are inactive results; i = inactive; ? = inconclusive; · = not tested or not shown; ! = not confirmed by another sample; [ ] = another dose, or the depositor's remark. A selection: hits, their analogues and other compounds. The true share with any hit is near 1.7%. The call rests on the fitted dose curve; in most records, active means well fitted curve in the direction sought with a large enough effect; inconclusive means small, poorly fitted or top-dose-only effect, or another doubt; inactive means no such curve, though single readings can be large; an effect the other way counts as inactive or inconclusive. Potency means the concentration at half of the fitted maximal effect.

SMILES	GLP1R ag	PTHR1 ag	HEK293 tox	GLP-1R inv ag
O=C(CCNC(=O)c1ccccc1Cl)Nc1nc(-c2ccccc2Cl)cs1	0.5%	-20.8%	-8.0%	7.94µM*
CCn1c(NCc2ccc(N(C)C)cc2)nc2ccccc21	18.1%	i	2.7%	0.0%
Cc1cc2oc(C(=O)Nc3ccc(S(=O)(=O)N4CCCCCC4)cc3)cc(=O)c2cc1C	·	i	7.9%	-1.2%
[O-][n+]1ccccc1SSc1cccc[n+]1[O-]	-12.9%	·	·	·
N/C(CC(=O)NC1CCCCC1)=N\OCC(=O)Nc1ccc(Cl)c(Cl)c1	10.0%	i	6.1%	22.4µM*
Cc1ccc(S(=O)(=O)N2C(c3ccc(Cl)c(Cl)c3)CC=C(C(=O)O)C2c2ccc(Cl)cc2)cc1 (stereo unspecified)	·	i	-23.7%	?
Cc1ccc(-c2nc3sc(C(N)=O)c(N)c3c3c2CCCC3)cc1	17.5%	-0.8%	191.6%	0.0%
CCN1CCN(c2ccc(NC(=O)c3ccc([N+](=O)[O-])o3)cc2Cl)CC1	-2.9%	-16.8%	5.62µM*	6.0%
Cc1cc(NC(=O)CC2CCCC2)ccc1Br	14.8%	-23.6%	-23.6%	8.91µM*
COc1ccc(CN(C(=O)Nc2cccc(Cl)c2)c2ccccn2)cc1OC	·	-19.1%	2.8%	?
COc1ccc(NC(=O)CC2C(=O)N(Cc3ccco3)C(=S)N2C(C)C)cc1 (stereo unspecified)	-2.7%	-36.8%	-10.2%	10µM*
COc1ccc(NC(=O)Cn2c(=O)n(-c3ccc(C)cc3)c(=O)c3c2c2cc(C)ccc2n3C)cc1	0.5%	-23.6%	2.6%	10.0%
O=C(Nc1ccc2c(c1)OCCO2)C(C1CC1)n1c(=O)c(-c2cc3ccccc3[nH]2)nc2ccccc21 (stereo unspecified)	·	i	i	11.2µM*
Cn1nc(C(F)(F)F)c(C(=O)Nc2ccc(F)cc2F)c1Sc1cccc(C(F)(F)F)c1	-13.6%	i	3.6%	0.0%
CC(=O)N(c1ccc(Cl)cc1)c1cn(C(C)=O)c2ccccc12	-0.1%	-12.3%	-0.6%	?
CCCCSCCCNC(=O)CN1C(=O)COc2ccc(S(=O)(=O)N3CCC(C)CC3)cc21	4.5%	-13.2%	4.7%	-1.5%
COc1ccc(CN2CCCN(CC(=O)Nc3cc(C)ccc3C)S2(=O)=O)cc1	·	-29.2%	-6.3%	-22.9%
Clc1ccc2c(c1)c1cc(Cl)ccc1n2CN1CCOCC1	-4.4%	-7.7%	5.9%	5.01µM*
Cc1ccc(Nc2cc(C(=O)NCc3cccs3)c3ccccc3n2)c(C)c1	·	-15.8%	-10.1%	2µM*
O=c1c2ccccc2nc(SCc2nc(-c3ccccc3)no2)n1-c1ccc(F)cc1	-1.5%	-21.4%	-6.5%	3.55µM*
COc1ccc(S(=O)(=O)NCC(c2ccc(N(C)C)cc2)N2CCCC2)cc1F (stereo unspecified)	·	21.9%	-4.2%	-15.7%
CCOc1ccc(Nc2nc(N)nc(CCl)n2)cc1	?	-29.7%	?	5.01µM*
O=Cc1s/c(=N\S(=O)(=O)c2ccccc2)n(CCCCl)c1Cl	-5.5%	-22.7%	?	2.82µM*
CCOC(=O)C1CCN(S(=O)(=O)c2ccc3[nH]c(=O)oc3c2)CC1	-4.0%	-0.9%	3.7%	-5.1%
C=CCn1c(=NC(=O)c2ccc(S(=O)(=O)N3CCc4ccccc4C3)cc2)sc2cc(S(N)(=O)=O)ccc21	0.7%	i	?	?
SMILES	GLP1R ag	PTHR1 ag	HEK293 tox	GLP-1R inv ag
CC(OCC(O)CN(C)Cc1nc2ccccc2c(=O)[nH]1)c1ccc(Cl)cc1 (stereo unspecified)	22.9%	-32.8%	-26.8%	10µM*
Cc1ccc(C2c3[nH]c4ccccc4c3CCN2C(=O)CSc2ccccc2)cc1 (stereo unspecified)	·	-4.8%	-1.9%	?
Cc1cc(Cl)cc(Cl)c1OCCOc1cccc2cccnc12	0.5%	-32.0%[57.5 µM]	-23.8%	8.91µM*
CCC(CC)C(=O)N(C)c1c(C)nc2c(OCc3cccc(Cl)c3)cccn12	-4.3%	-0.6%	1.1%	?
COc1ccc(Sc2ccc(NC(=O)c3ccccc3Cl)cc2C#N)cc1	2.4%	-11.4%	?	12.6µM*
CC(C)CCNC(=O)c1cc(-c2cccnc2)nc2ccc(S(=O)(=O)N3CCC(C)CC3)cc12	·	i	1.8%	6.7%
Clc1ccc(CN2C3=NCCCN3c3ccccc32)cc1	-15.4%	i	-21.7%	?
O=C(Nc1ccc(Cl)c(S(=O)(=O)N2CCOCC2)c1)c1ccccc1-c1ccc(C(F)(F)F)cc1	19.1%	i	2.4%	2.82µM*
CCc1cnc2c(c1SCC(=O)Nc1ccc(C(=O)OC)cc1)c(=O)n(C)c(=O)n2C	·	i	-7.0%	15.7%
Cc1ccc(-n2nc(C)c3c(C)cc(=O)n(CC(=O)Nc4cccc(C)c4C)c32)cc1	·	5.8%	5.7%	10.0%
CCOc1ccccc1NC(=O)C(Cc1ccccc1)NS(=O)(=O)c1ccc(Br)s1 (stereo unspecified)	-13.4%	-48.7%	-6.7%	11.2µM*
COc1cccc(CNC(=O)C2CCN(c3nnc(-n4c(C)ccc4C)s3)CC2)c1	·	i	-1.4%	-11.6%
CCOc1ccccc1NC(=O)c1cc(S(=O)(=O)NC2CCCC2)ccc1F	·	-28.9%	13.7%	6.31µM*
Cc1ccc(S(=O)(=O)N2[C@@H](c3ccc(C(C)(C)C)cc3)C(C(=O)O)=CC[C@H]2c2ccc(C(C)C)cc2)cc1	-3.4%	-95.5%	?	3.16µM*
COc1cccc(NC(=S)N/N=C2\CC(C)(C)Oc3ccc(O)cc32)c1	3.0%	i	?	7.08µM*
CCCc1cnc(NCCNCC(O)COc2ccc(Cl)c(Cl)c2)nc1 (stereo unspecified)	2.9%	i	?	5.01µM*
C[C@H](CO)N1C[C@H](C)[C@@H](CN(C)Cc2ccc(Cl)c(Cl)c2)Oc2c(NS(=O)(=O)c3ccc(F)cc3)cccc2C1=O	-0.6%	-67.9%	?	11.2µM*
CCN(Cc1nc2cc(Cl)ccc2c(=O)[nH]1)C(=O)COc1ccccc1Cc1ccccc1	2.5%	-27.1%	?	?
COc1ccc(-c2[nH]c(-c3ccccc3)nc2SCC(=O)NC2CCCC2)cc1	2.2%	-6.4%	-2.6%	10µM*!
CC(C)(C)NC(=O)[C@H]1CN(Cc2cccnc2)CCN1C[C@@H](O)C[C@@H](Cc1ccccc1)C(=O)N[C@H]1c2ccccc2C[C@H]1O	-0.3%	·	·	·
COC(=O)C1=C(C)N=C2SC(C#N)=C(N)N2C1c1cc(OC)c(OC)c(OC)c1 (stereo unspecified)	26.9%	i	36.8%	-13.0%
COc1cc(OC)cc(C(=O)NCCc2csc(-c3ccc(C(F)(F)F)cc3)n2)c1	·	-0.7%	1.7%	10µM*
Cc1ccc(NC(=O)CN(C)C(=O)c2ccccc2Cc2ccccc2)cc1	7.4%	i	-8.7%	10µM*
Cc1[nH]c(-c2ccc(F)cc2)cc1C(=O)N1CCN(c2cccc(Cl)c2)CC1	5.7%	-17.2%	?	5.01µM*
O=C(NCc1ccc(F)cc1)c1ccc(CSc2nc3ccncc3n2Cc2ccc(F)cc2)cc1	·	i	-12.3%	?
CCOc1ccc(NC(=O)Cn2c(=O)n(-c3ccccc3)c(=O)c3ccc(C(=O)NCc4ccc5c(c4)OCO5)cc32)cc1	-5.5%	-9.7%	0.5%	-0.3%
O=C(CSCc1ccc(Cl)cc1)NCc1ccc2c(c1)OCO2	-7.2%	i	-3.5%	8.91µM*
